Experimental data from PubChem BioAssay (NCI).
The panel holds about 83,000 compounds, 20% with a hit somewhere; the sample as a whole holds those more often.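 Cells were grown in 96-well plates and exposed to the test compound at a single concentration for 48 hours; results are reported as percent growth, with values below 10 considered active.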 Calls of active or inactive are those of the source.

How the values were obtained:
Experiment in all cases: NCI-60 one-dose screen, 48 h (100 = growth as untreated, 0 = no growth, -100 = all killed)
Conditions in all cases: 10 µM unless noted
HCT-15 colon = tested on: HCT-15 colon
HT29 colon = tested on: HT29 colon
SNB-75 CNS = tested on: SNB-75 CNS
SNB-19 CNS = tested on: SNB-19 CNS
U251 CNS = tested on: U251 CNS
PC-3 prostate = tested on: PC-3 prostate
SK-MEL-5 melanoma = tested on: SK-MEL-5 melanoma
UACC-62 melanoma = tested on: UACC-62 melanoma
LOX IMVI melanoma = tested on: LOX IMVI melanoma
SK-MEL-28 melanoma = tested on: SK-MEL-28 melanoma
SK-MEL-2 melanoma = tested on: SK-MEL-2 melanoma
SN12C renal = tested on: SN12C renal
UO-31 renal = tested on: UO-31 renal
TK-10 renal = tested on: TK-10 renal
ACHN renal = tested on: ACHN renal
CAKI-1 renal = tested on: CAKI-1 renal
A498 renal = tested on: A498 renal
CCRF-CEM leukemia = tested on: CCRF-CEM leukemia
MOLT-4 leukemia = tested on: MOLT-4 leukemia

Measured: growth

CCNC(=O)C1CCCN1C(=O)C(CCCN=C(N)N)NC(=O)C(CC(C)C)NC(=O)C(CC(C)C)NC(=O)C(Cc1ccc(O)cc1)NC(=O)C(CO)NC(=O)C(Cc1c[nH]c2ccccc12)NC(=O)C(Cc1cnc[nH]1)NC(=O)C1CCC(=O)N1 (stereo unspecified)
inactive: HCT-15 colon 102% | HT29 colon 97.4% | SNB-75 CNS 90.3% | SNB-19 CNS 102% | U251 CNS 94.8% | PC-3 prostate 81.8% | SK-MEL-5 melanoma 95% | UACC-62 melanoma 110% | LOX IMVI melanoma 95.1% | SK-MEL-28 melanoma 168% | SK-MEL-2 melanoma 102% | SN12C renal 112% | UO-31 renal 93.7% | TK-10 renal 110% | ACHN renal 97% | CAKI-1 renal 84.9% | A498 renal 98% | CCRF-CEM leukemia 54.5% | MOLT-4 leukemia 86.5%

COc1cc(OC)c(C(=O)/C=C/c2cccc(C(F)(F)F)c2)c(OC)c1
active: HCT-15 colon 6.82% | HT29 colon 3.81% | U251 CNS 9.44% | UACC-62 melanoma -12.1% | LOX IMVI melanoma -16.7% | SK-MEL-2 melanoma -16.1% | ACHN renal 3.47% | CCRF-CEM leukemia 4.41% | MOLT-4 leukemia 1.4%
inactive: SNB-75 CNS 19.2% | SNB-19 CNS 14.2% | PC-3 prostate 41.9% | SK-MEL-5 melanoma 13.2% | SK-MEL-28 melanoma 39.1% | SN12C renal 19.2% | UO-31 renal 26.9% | TK-10 renal 15.1% | CAKI-1 renal 33.8%

CCOC(=O)C1=C(CSC(=S)N(C2CCCCC2)C2CCCCC2)N(C)C(=O)NC1c1ccccc1 (stereo unspecified)
inactive: HCT-15 colon 39.6% | HT29 colon 22% | SNB-75 CNS 71.8% | SNB-19 CNS 49.2% | U251 CNS 39.5% | PC-3 prostate 21.6% | SK-MEL-5 melanoma 14.7% | UACC-62 melanoma 46.1% | LOX IMVI melanoma 33% | SK-MEL-28 melanoma 75.8% | SK-MEL-2 melanoma 55.6% | SN12C renal 71.2% | UO-31 renal 44.5% | TK-10 renal 74% | ACHN renal 37.8% | CAKI-1 renal 25.4% | CCRF-CEM leukemia 35.3% | MOLT-4 leukemia 28.2%

COc1cc(OC)c(C(=O)/C=C/c2ccc(C#N)cc2)c(OC)c1
active: HCT-15 colon 9.66% | HT29 colon 3.67% | SK-MEL-5 melanoma 8.04% | LOX IMVI melanoma 6.31% | SK-MEL-2 melanoma -11% | CCRF-CEM leukemia 7.44%
inactive: SNB-75 CNS 14.1% | SNB-19 CNS 16.7% | U251 CNS 12.6% | PC-3 prostate 37.4% | UACC-62 melanoma 26.5% | SK-MEL-28 melanoma 39.2% | SN12C renal 19.6% | UO-31 renal 32.4% | TK-10 renal 19.1% | ACHN renal 17.5% | CAKI-1 renal 18.5% | MOLT-4 leukemia 14.3%

COc1cccc(/C=C/C(=O)c2sc(Nc3ccc(O)cc3)nc2C)c1
inactive: HCT-15 colon 83.7% | HT29 colon 82% | SNB-75 CNS 84.1% | SNB-19 CNS 95.1% | U251 CNS 89.6% | PC-3 prostate 85.9% | SK-MEL-5 melanoma 95.4% | UACC-62 melanoma 94.4% | LOX IMVI melanoma 87.5% | SK-MEL-28 melanoma 102% | SK-MEL-2 melanoma 79.9% | SN12C renal 86.2% | UO-31 renal 62% | TK-10 renal 114% | ACHN renal 98.1% | CAKI-1 renal 105% | CCRF-CEM leukemia 13.3% | MOLT-4 leukemia 30.8%

NC(=O)NC(=O)/C=C/C(=O)OCCCl
inactive: HCT-15 colon 77.5% | HT29 colon 90% | SNB-75 CNS 80.3% | SNB-19 CNS 101% | U251 CNS 101% | PC-3 prostate 92.1% | SK-MEL-5 melanoma 106% | UACC-62 melanoma 104% | LOX IMVI melanoma 98.6% | SK-MEL-28 melanoma 100% | SK-MEL-2 melanoma 113% | SN12C renal 104% | UO-31 renal 89.2% | TK-10 renal 72.1% | ACHN renal 79.9% | CAKI-1 renal 99.6% | A498 renal 103% | MOLT-4 leukemia 96.9%

O=C(Nc1ccc(OCc2nnc(-c3ccc(Cl)cc3)o2)c(F)c1)Nc1ccc(Cl)c(Cl)c1
active: SNB-75 CNS 6.81% | ACHN renal 3.37%
inactive: HCT-15 colon 48.4% | HT29 colon 32.8% | SNB-19 CNS 71.8% | U251 CNS 46.8% | PC-3 prostate 44.4% | SK-MEL-5 melanoma 75.6% | UACC-62 melanoma 60.9% | LOX IMVI melanoma 24.5% | SK-MEL-28 melanoma 61.5% | SK-MEL-2 melanoma 81.5% | SN12C renal 90.9% | UO-31 renal 56.3% | TK-10 renal 77.5% | A498 renal 67.9% | CCRF-CEM leukemia 51.7% | MOLT-4 leukemia 45.2%

CC(=O)n1cc([C@H]2CC[C@H](c3cn(C(C)=O)c4ccccc34)c3c2[nH]c2ccccc32)c2ccccc21
inactive: HCT-15 colon 58.7% | HT29 colon 67.7% | SNB-75 CNS 87.4% | SNB-19 CNS 93.2% | U251 CNS 82.9% | PC-3 prostate 53.2% | SK-MEL-5 melanoma 80% | UACC-62 melanoma 64.4% | LOX IMVI melanoma 79.5% | SK-MEL-28 melanoma 100% | SK-MEL-2 melanoma 79.6% | SN12C renal 84.7% | UO-31 renal 55.3% | TK-10 renal 92.8% | ACHN renal 77.9% | CAKI-1 renal 57% | CCRF-CEM leukemia 64.9% | MOLT-4 leukemia 57.6%

CN(C)c1ccc(/C=C\N=Nc2ccc(Br)cc2)cc1
inactive: HCT-15 colon 36.2% | HT29 colon 52.9% | SNB-75 CNS 82% | SNB-19 CNS 96.2% | U251 CNS 68.4% | PC-3 prostate 52.3% | SK-MEL-5 melanoma 76.5% | UACC-62 melanoma 17.2% | LOX IMVI melanoma 13.2% | SK-MEL-28 melanoma 83.9% | SK-MEL-2 melanoma 72% | SN12C renal 65.8% | UO-31 renal 32.6% | TK-10 renal 68.5% | ACHN renal 60.4% | CAKI-1 renal 51.5% | CCRF-CEM leukemia 29.7% | MOLT-4 leukemia 29.2%

CC(=O)Nc1nc(C(=O)N2N=C(C)/C(=C/c3cccs3)C2=O)cs1
inactive: HCT-15 colon 93.1% | HT29 colon 96.5% | SNB-75 CNS 92% | SNB-19 CNS 102% | U251 CNS 99.4% | PC-3 prostate 102% | SK-MEL-5 melanoma 109% | UACC-62 melanoma 113% | LOX IMVI melanoma 98% | SK-MEL-28 melanoma 111% | SK-MEL-2 melanoma 98.4% | SN12C renal 110% | UO-31 renal 84% | TK-10 renal 107% | ACHN renal 113% | CAKI-1 renal 98.6% | CCRF-CEM leukemia 92.4% | MOLT-4 leukemia 79.1%

Cc1ccc(Oc2nc3ccccc3cc2-c2nnc(Cn3c(COc4ccccc4)nc4ccccc43)o2)cc1
inactive: HCT-15 colon 17.5% | SNB-75 CNS 54.9% | SNB-19 CNS 52.4% | U251 CNS 43% | PC-3 prostate 46.2% | SK-MEL-5 melanoma 80.5% | UACC-62 melanoma 50.8% | LOX IMVI melanoma 19.6% | SK-MEL-28 melanoma 90.9% | SK-MEL-2 melanoma 89.8% | SN12C renal 29.4% | TK-10 renal 77.1% | ACHN renal 49.9% | A498 renal 54.1%
active: HT29 colon 4.53% | UO-31 renal 8.45% | CCRF-CEM leukemia 0.728% | MOLT-4 leukemia -13.8%

COc1ccc(-c2nc3sccn3c2-c2ccnc(NCCCNS(=O)(=O)c3ccc(C)cc3)n2)cc1
inactive: HCT-15 colon 16.8% | HT29 colon 18.4% | SNB-75 CNS 77.4% | SNB-19 CNS 71.7% | U251 CNS 45.1% | PC-3 prostate 31.5% | UACC-62 melanoma 10.9% | LOX IMVI melanoma 11% | SK-MEL-28 melanoma 41.5% | SK-MEL-2 melanoma 25.9% | SN12C renal 36.3% | UO-31 renal 15.5% | TK-10 renal 66% | ACHN renal 22.4% | CAKI-1 renal 42.1% | CCRF-CEM leukemia 18.9% | MOLT-4 leukemia 24.6%
active: SK-MEL-5 melanoma -5.18%

COc1ccc(-c2nc3sccn3c2-c2ccnc(NCCCNS(=O)(=O)c3ccc4ccccc4c3)n2)cc1
inactive: HCT-15 colon 44.9% | HT29 colon 44.1% | SNB-75 CNS 85.5% | SNB-19 CNS 86.1% | U251 CNS 67.3% | PC-3 prostate 66.8% | SK-MEL-5 melanoma 42.3% | UACC-62 melanoma 54.5% | LOX IMVI melanoma 53.9% | SK-MEL-28 melanoma 80% | SK-MEL-2 melanoma 84.6% | SN12C renal 79.5% | UO-31 renal 60.7% | TK-10 renal 89.8% | ACHN renal 60% | CAKI-1 renal 77.5% | CCRF-CEM leukemia 53.8% | MOLT-4 leukemia 47.5%

O=S(=O)(NCCCNc1nccc(-c2c(-c3ccc(O)cc3)nc3sccn23)n1)c1ccc(F)cc1
inactive: SNB-75 CNS 17.8% | SNB-19 CNS 35.1% | U251 CNS 11.1% | PC-3 prostate 19.3% | SN12C renal 10% | TK-10 renal 26.6% | CAKI-1 renal 11.6%
active: HCT-15 colon 10% | HT29 colon 7.73% | SK-MEL-5 melanoma -85.1% | UACC-62 melanoma -1.06% | LOX IMVI melanoma -29.4% | SK-MEL-28 melanoma -6.84% | SK-MEL-2 melanoma -42.5% | UO-31 renal 9.16% | ACHN renal -5.95% | CCRF-CEM leukemia 8.07% | MOLT-4 leukemia 2.05%

C=C1C(=O)O[C@H]2[C@H](O)[C@@H](C)CCC/C(C)=C/CC[C@@]3(C)O[C@@H]3C[C@@H]12
inactive: HCT-15 colon 96.3% | HT29 colon 99.6% | SNB-75 CNS 75.7% | SNB-19 CNS 88% | U251 CNS 97.3% | PC-3 prostate 46.5% | SK-MEL-5 melanoma 91.5% | UACC-62 melanoma 89% | LOX IMVI melanoma 92% | SK-MEL-28 melanoma 95.1% | SK-MEL-2 melanoma 90.4% | SN12C renal 91.2% | UO-31 renal 77.4% | TK-10 renal 81% | ACHN renal 96% | CAKI-1 renal 74.8% | CCRF-CEM leukemia 79.5% | MOLT-4 leukemia 78.6%
